Data taken from PubChem BioAssay (NCI).
About 79,000 compounds went through this panel and 15% of them were active in at least one assay; those are over-represented in the sample as a whole. Unmarked numbers belong to inactive results. Activity calls are given as the source filed them. Rule as the data show it: active = growth inhibition above about 70%; inactive = the rest.

Assays:
[1] = NCI Yeast Anticancer Drug Screen. Data for the rad50 strain (AID 155);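 also: 0% = growth of vehicle-only cultures of the same strain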; conditions: S. cerevisiae rad50 strain growth inhibition, stronger effect = higher value
Summary of the method: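 Readout: growth inhibition relative to vehicle-treated cultures. Compound exposure was carried out in a genetically defined yeast strain deficient in DNA damage repair.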

[2] = NCI Yeast Anticancer Drug Screen. Data for the mec2-1 strain (AID 157); conditions: S. cerevisiae mec2-1 strain, stronger effect = higher value
Summary of the method: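 Compounds were applied to mec2-1 yeast cells. Their growth was then compared with that of vehicle-treated cultures to give growth inhibition.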

[3] = NCI Yeast Anticancer Drug Screen. Data for the sgs1 mgt1 strain (AID 161);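 also: 0% = growth of cultures given vehicle only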; conditions: S. cerevisiae sgs1 mgt1 strain, stronger effect = higher value
Summary of the method: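 Growth of a repair-deficient yeast mutant was monitored after compound treatment and expressed as inhibition relative to vehicle-treated cultures.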

[4] = NCI Yeast Anticancer Drug Screen. Data for the cln2 rad14 strain (AID 165);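 also: 0% = growth equal to vehicle treated cultures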; conditions: S. cerevisiae cln2 rad14 strain, stronger effect = higher value
Summary of the method: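 Strain: cln2 rad14 yeast, altered in cell cycle control and DNA damage repair. Read-out: growth inhibition vs vehicle.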

[5] = NCI Yeast Anticancer Drug Screen. Data for the bub3 strain (AID 167); conditions: S. cerevisiae bub3 mutant strain, stronger effect = higher value
Summary of the method: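 Readout: yeast growth inhibition, expressed relative to vehicle-only wells. The test organism is a mutant strain from a panel with lesions in DNA repair or checkpoint genes.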

[6] = NCI Yeast Anticancer Drug Screen. Data for the mlh1 rad18 strain (AID 175); conditions: S. cerevisiae mlh1 rad18 strain growth inhibition, stronger effect = higher value
Summary of the method: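 A repair-deficient yeast strain is exposed to test compound, and growth is scored relative to vehicle-treated controls.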

[7] = at 5.0 µM (retest, dose inferred, filed as 0.5)
[8] = at 50.0 µM (retest, dose inferred, filed as 5.0)

Compound | growth inhibition [1, 7] | growth inhibition [1, 8] | growth inhibition ([1]; at 50.0 µM) | growth inhibition [2, 7] | growth inhibition [2, 8] | growth inhibition ([2]; at 50.0 µM) | growth inhibition [3, 7] | growth inhibition [3, 8] | growth inhibition ([3]; at 50.0 µM) | growth inhibition [4, 7] | growth inhibition [4, 8] | growth inhibition ([4]; at 50.0 µM) | growth inhibition [5, 7] | growth inhibition [5, 8] | growth inhibition ([5]; at 50.0 µM) | growth inhibition [6, 7] | growth inhibition [6, 8] | growth inhibition ([6]; at 50.0 µM)
CC(=O)Nc1c2sscc-2n(C)c1=O | 98% (active) | 99% (active) | 93.2% (active) | 99% (active) | 100% (active) | 94.9% (active) | 99% (active) | 99% (active) | 94.6% (active) | 98% (active) | 99% (active) | 93.2% (active) | 97% (active) | 99% (active) | 94% (active) | 99% (active) | 99% (active) | 92.7% (active)
O=C1CC2CCCC(C1)N2Cc1ccccc1 | 2% | 26% | 71.5% (active) | 4% | 28% | -6.1% | 15% | 47% | 62.5% | -69% | 47% | 37.5% | -2% | 25% | 34.9% | 7% | 24% | 51.7%
CCC[CH2][Sn]1([CH2]CCC)[O]C2C(O)OC(CO)C(O)C2[O]1 (configuration not stated) | 84% (active) | 99% (active) | 99% (active) | 74% (active) | 99% (active) | 99.3% (active) | 82% (active) | 99% (active) | 99% (active) | 64% | 99% (active) | 99% (active) | 80% (active) | 99% (active) | 98.7% (active) | 81% (active) | 99% (active) | 98.6% (active)
Oc1c(Cl)cc(Cl)c2ccccc12 | 11% | 71% (active) | 86.5% (active) | 7% | 38% | 27.6% | 4% | 63% | 91.5% (active) | 5% | 14% | -18.9% | 12% | 44% | 9.2% | 13% | 74% (active) | 87% (active)
Cc1ccc2c(C)c3ccc4ccccc4c3c[n+]2c1 | 74% (active) | 94% (active) | 71.2% (active) | 65% | 89% (active) | 83.5% (active) | 87% (active) | 95% (active) | 85.2% (active) | 51% | 71% (active) | 52.6% | 69% | 88% (active) | 86.5% (active) | 52% | 88% (active) | 72.5% (active)
CC(=N\O)/C(C)=N/O.CC(=N\O)/C(C)=N/O.CC(=N\O)/C(C)=N/O.CC(=N\O)/C(C)=N/O.[CH3-].[CH3-].[Co].[Co] | 15% | 25% | 46.5% | 8% | 17% | 24.6% | 21% | 18% | 30.1% | 11% | 24% | 2.8% | -1% | 13% | -12.7% | 14% | 39% | 63.6%
CCOP(=O)(OCC)C(O)c1ccccc1Cl (configuration not stated) | 7% | 4% | 38.4% | 7% | 4% | -4.1% | 3% | 17% | 9.15% | -5% | 1% | 35.5% | -5% | -6% | 17.2% | 7% | 22% | 2.9%
CN1C(=O)C23CC4=CC=CC(O)C4N2C(=O)C1(CO)SS3 (configuration not stated) | 99% (active) | 99% (active) | 92.8% (active) | 99% (active) | 100% (active) | 95% (active) | 99% (active) | 100% (active) | 93.2% (active) | 99% (active) | 99% (active) | 92.5% (active) | 99% (active) | 99% (active) | 93.5% (active) | 99% (active) | 99% (active) | 93.5% (active)
COc1ccc(/C=C(\C)[N+](=O)[O-])cc1OC | 53% | 97% (active) | 90.1% (active) | 41% | 99% (active) | 92% (active) | 55% | 99% (active) | 91% (active) | 26% | 98% (active) | 87.3% (active) | 42% | 98% (active) | 93.8% (active) | 58% | 99% (active) | 93% (active)
C(#C[PH+](c1ccccc1)c1ccccc1)c1ccccc1.C(#C[PH+](c1ccccc1)c1ccccc1)c1ccccc1.C(#C[PH+](c1ccccc1)c1ccccc1)c1ccccc1.[C-]#[O+].[C-]#[O+].[C-]#[O+].[Cr] | 29% | 35% | 83.2% (active) | 31% | 27% | 87% (active) | 14% | 17% | 86.8% (active) | 31% | 39% | 84.5% (active) | 44% | 39% | 88.2% (active) | 0% | 37% | 82.5% (active)
COc1cc2c(cc1OC)C(OC)N(C)c1c-2ccc2cc3c(cc12)OCO3 (configuration not stated) | 16% | 41% | 3.45% | 9% | 12% | -48% | 7% | 30% | -22.1% | 16% | 33% | 6.7% | 2% | 30% | -40% | 17% | 24% | -21.8%
CCC[CH2][Sn]([CH2]CCC)([N]=C=S)[N]=C=S | 85% (active) | 97% (active) | 97.9% (active) | 92% (active) | 98% (active) | 98% (active) | 92% (active) | 98% (active) | 98% (active) | 87% (active) | 97% (active) | 97.3% (active) | 94% (active) | 97% (active) | 98.4% (active) | 93% (active) | 98% (active) | 98.1% (active)
N#CCC[CH2][Sn]([Br])([Br])[c]1ccccc1 | 3% | 72% (active) | 43.9% | 23% | 22% | 80.1% (active) | 49% | 49% | 6% | 2% | 11% | 34.5% | -6% | 18% | 89.4% (active) | 8% | 58% | 36.5%
CCOP(=O)(O)C(Nc1ccc(N=Nc2ccccc2)cc1)c1ccc(C(Nc2ccc(N=Nc3ccccc3)cc2)P(=O)(O)OCC)cc1 (configuration not stated) | -4% | 35% | 54% | -6% | 27% | 67.7% | 3% | 37% | 86% (active) | -8% | -6% | 41.3% | -5% | 31% | 57.5% | -5% | 31% | 90.1% (active)
Cc1cc(C(C)(C)c2ccc(O)c(C)c2)ccc1O | -2% | 98% (active) | 99.3% (active) | -4% | 99% (active) | 99.4% (active) | -6% | 98% (active) | 99.5% (active) | 1% | 98% (active) | 97.6% (active) | -1% | 99% (active) | 99.2% (active) | 0% | 99% (active) | 99.3% (active)
C[CH2][Pb]([CH2]C)([CH2]C)[O]C(=O)COc1ccc(Cl)cc1Cl | 29% | 84% (active) | 91.5% (active) | 14% | 89% (active) | 95.1% (active) | 3% | 94% (active) | 95% (active) | 2% | 91% (active) | 85.7% (active) | -4% | 95% (active) | 95.6% (active) | 29% | 96% (active) | 97% (active)
C/C(=N\Nc1ccccc1)C(CN(C)C)C(c1ccccc1)c1c(O)c2ccccc2oc1=O (configuration not stated) | 24% | 24% | 88.2% (active) | 14% | 14% | 86.2% (active) | 16% | 16% | 87.8% (active) | 5% | 5% | 86% (active) | 10% | 10% | 83.6% (active) | 12% | 12% | 86.5% (active)
COc1ccc(/C=C\[N+](=O)[O-])cc1OC | 47% | 97% (active) | 99.4% (active) | 27% | 99% (active) | 99.7% (active) | 25% | 99% (active) | 99.7% (active) | 12% | 99% (active) | 99% (active) | 14% | 99% (active) | 99.3% (active) | 28% | 99% (active) | 99.5% (active)
CCOC(=O)C(Cl)Cl | -1% | 0% | -32.4% | 3% | -2% | -2.7% | 0% | -2% | -5.25% | -2% | -4% | -39.8% | 1% | -5% | -18.3% | 2% | -2% | 33.4%
